According to PubChem BioAssay (Tox21):
Results filed as inconclusive are left out. Calls of active or inactive are those of the source. Unless noted, the call rests on the fitted dose curve; in most records, active means well fitted curve in the direction sought with a large enough effect in the repeat runs; inconclusive means weak or mixed curves; inactive means no such curve, though single readings can be large; an effect the other way counts as inactive or inconclusive.

Experiments:
[1] = qHTS assay for small molecule agonists of the p53 signaling pathway (AID 651631; calls by dose curve; further: nearly all actives have a fitted effect of over 15% in size)
Method in brief: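 Agonist mode screen using a stably integrated beta-lactamase gene under p53 response elements in HCT-116 cells. Compound exposure lasts 16 h at 37 °C; fluorescence intensity is measured following 2 h FRET substrate loading.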

[2] = qHTS assay for small molecules that induce genotoxicity in human embryonic kidney cells expressing luciferase-tagged ATAD5 (AID 651632); further: nearly all actives have a fitted effect of over 15% in size
Method in brief: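 HEK293T cells carrying luciferase-tagged ATAD5 were given compound or DMSO vehicle and incubated 16 hr at 37C, 5% CO2. Luciferase activity was read after 30 min at room temperature with Amplite; a rise signals genotoxic stress.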

[3] = qHTS assay for small molecule agonists of the p53 signaling pathway - cell viability (AID 651633; calls by dose curve;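 further: p53RE-bla HCT reporter cells with a stable beta-lactamase p53 reporter; series mostly up to about 83 µM; nearly all actives have a fitted effect of over 30% in size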)
Method in brief: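 Viability counter-read: CellTiter-Glo luminescence (30 min, room temperature) in the same p53RE-bla plates. These plates had been exposed to compounds for 16 h at 37 C.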

[4] = qHTS assay for small molecules that induce genotoxicity in human embryonic kidney cells expressing luciferase-tagged ATAD5 - cell viability (AID 651634; calls by dose curve; further: nearly all actives have a fitted effect of over 25% in size)
Method in brief: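 HEK293T cells carrying luciferase-tagged ATAD5, 2,000 cells/well, exposed to compound for 15.5 hr at 37C. Viability read as live-cell protease activity by CellTiter-Fluor fluorescence after 30 min at 37C.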

[5] = qHTS assay for small molecule disruptors of the mitochondrial membrane potential - cell viability (AID 720634; calls by dose curve;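 further: human HepG2 liver cancer cells; series mostly up to about 83 µM; nearly all actives have a fitted effect of over 20% in size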)
Method in brief: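 HepG2 cells, 2,000 per well, attached overnight, then treated 1 hr at 37 C, 5% CO2. Viability read as ATP by CellTiter-Glo luminescence after 30 min at room temperature. Read in the same wells as the m-MPI membrane-potential dye assay.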

[6] = qHTS assay to test for compound auto fluorescence at 590 nm (red) in HepG2 cells (AID 720674)
Method in brief: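 1 hr compound incubation on HepG2 cells, 37 C, 5% CO2; plate read ex 540 nm / em 590 nm; intensities reported as Rose Bengal sodium equivalents.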

[7] = qHTS assay to test for compound auto fluorescence at 535 nm (green) in HepG2 cells (AID 720675)
[8] = qHTS assay to test for compound auto fluorescence at 460 nm (blue) in HEK293 cells (AID 720678)
Method in brief: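 HEK293 cells (2,000 per well, medium with 10% dialyzed FBS) attached for 4-5 hr at 37C, then received compound and stood overnight at 37C, 5% CO2. Blue fluorescence was read at Ex/Em 405/460 nm and expressed relative to triamterene.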

[9] = qHTS assay to test for compound auto fluorescence at 590 nm (red) in HEK293 cells (AID 720679)
Method in brief: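 HEK293 cells (2,000/well, medium with 10% dialyzed FBS) attached for 4-5 hr at 37C, received 23 nL compound and were incubated overnight at 37C, 5% CO2. Red fluorescence was then read at 540/590nm Ex/Em, referenced to Rose Bengal sodium.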

[10] = qHTS assay to test for compound auto fluorescence at 535 nm (green) in HEK293 cells (AID 720680)
[11] = qHTS assay to test for compound auto fluorescence at 460 nm (blue) in HEK293 cell free culture (AID 720681)
Method in brief: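 Blue fluorescence (Ex 405/Em 460 nm, triamterene-equivalent) was read immediately after pin transfer of compound or DMSO into medium (DMEM, 10% FBS) without cells.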

[12] = qHTS assay to test for compound auto fluorescence at 535 nm (green) in HEK293 cell free culture (AID 720682)
Method in brief: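 No cells present: wells hold DMEM supplemented with 10% FBS, into which compound or vehicle is pinned. Green emission is then recorded (485 nm excitation, 535 nm emission) and scaled to fluorescein.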

[13] = qHTS assay to test for compound auto fluorescence at 590 nm (red) in HEK293 cell free culture (AID 720683)
Method in brief: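 Red-channel autofluorescence of compounds in culture medium (DMEM, 10% FBS), no cells, measured at 540/590 nm. Rose Bengal sodium is the reference fluorophore for equivalence.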

[14] = qHTS assay to test for compound auto fluorescence at 590 nm (red) in HepG2 cell free culture (AID 720684)
Method in brief: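 Steps: dispense MEM/10% FBS medium, no cells; pin compound or DMSO vehicle; read red channel, Ex/Em 540/590 nm. Output given as Rose Bengal sodium equivalents.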

[15] = qHTS assay to test for compound auto fluorescence at 460 nm (blue) in HepG2 cell free culture (AID 720685)
Method in brief: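 Compound (23 nL) or DMSO pinned into cell-free MEM with 10% FBS; blue fluorescence read at 405/460 nm excitation/emission, expressed as auto-fluorescence equivalency to triamterene.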

[16] = qHTS assay to test for compound auto fluorescence at 535 nm (green) in HepG2 cell free culture (AID 720686)
[17] = target: Glucocorticoid receptor (Homo sapiens) (UniProt P04150); assay: qHTS assay to identify small molecule agonists of the glucocorticoid receptor (GR) signaling pathway (AID 720691; active means well fitted activation curve with a large enough effect in the signal ratio in the repeat runs, not every such curve was filed as active; the % refers to the signal ratio)
Sequence of Glucocorticoid receptor (Homo sapiens) (P04150 whole entry, looked up): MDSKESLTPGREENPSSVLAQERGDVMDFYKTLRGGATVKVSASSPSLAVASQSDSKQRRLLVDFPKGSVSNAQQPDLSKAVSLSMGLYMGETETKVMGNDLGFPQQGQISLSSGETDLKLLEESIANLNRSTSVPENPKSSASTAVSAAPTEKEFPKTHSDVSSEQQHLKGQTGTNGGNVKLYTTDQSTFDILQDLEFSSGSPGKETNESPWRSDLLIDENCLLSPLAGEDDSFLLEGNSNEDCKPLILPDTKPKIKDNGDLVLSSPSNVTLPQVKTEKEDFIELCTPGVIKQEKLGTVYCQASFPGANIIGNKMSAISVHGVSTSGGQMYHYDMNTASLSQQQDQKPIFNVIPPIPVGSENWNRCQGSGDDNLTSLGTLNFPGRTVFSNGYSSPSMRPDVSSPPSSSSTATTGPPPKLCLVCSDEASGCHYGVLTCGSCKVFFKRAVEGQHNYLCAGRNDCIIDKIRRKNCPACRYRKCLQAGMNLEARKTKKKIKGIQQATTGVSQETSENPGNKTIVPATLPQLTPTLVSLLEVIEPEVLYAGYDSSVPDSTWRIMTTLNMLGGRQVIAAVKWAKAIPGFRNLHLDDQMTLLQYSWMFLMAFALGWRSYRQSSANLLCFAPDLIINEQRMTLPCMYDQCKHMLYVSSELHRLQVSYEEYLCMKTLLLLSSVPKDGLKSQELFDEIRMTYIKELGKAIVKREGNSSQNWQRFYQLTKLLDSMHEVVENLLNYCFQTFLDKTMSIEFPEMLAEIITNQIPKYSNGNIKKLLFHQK
Method in brief: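 GR-bla HeLa cells carrying a GRE-driven beta-lactamase reporter, exposed to compounds for 18 h at 37 C. Reporter activation read as fluorescence after 2 h with LiveBLAzer B/G FRET substrate at room temperature.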

[18] = target: Glucocorticoid receptor (Homo sapiens) (UniProt P04150); assay: qHTS assay to identify small molecule antagonists of the glucocorticoid receptor (GR) signaling pathway (AID 720692; active means well fitted inhibition curve with a large enough effect in the signal ratio in the repeat runs, not every such curve was filed as active; the % refers to the signal ratio)
Method in brief: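 GR-bla HeLa cells carrying a GRE-driven beta-lactamase reporter received compound after 4 h plating, then dexamethasone (5 nM final). After 18 h at 37C, the FRET substrate was loaded for 2 h at room temperature and fluorescence read.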

[19] = qHTS assay for small molecule disruptors of the mitochondrial membrane potential (AID 720635); further: potency means the concentration at half of the fitted maximal effect
Method in brief: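 Mitochondrial membrane potential tracked with Mito-MPS dye, red aggregates (ex 540/em 590 nm) against green monomers (ex 490/em 535 nm). Compound treatment 1 hr at 37C, dye 30 min in HepG2.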

[20] = qHTS assay to test for compound auto fluorescence at 460 nm (blue) in HepG2 cells (AID 720687)
Method in brief: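 Blue-channel autofluorescence (Ex/Em 405/460 nm, triamterene-equivalent) was measured after 1 hr compound exposure at 37 C, 5% CO2. Cells were HepG2, plated overnight at 37 C in MEM plus 10% FBS.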
On the % scale 0 is the no-effect control and ±100 the full control effect.

[K+]
inactive: Potency [1] | Potency [2] | Potency [3] | Potency [4] | outcome [5] | outcome [6] | outcome [7] | outcome [8] | outcome [9] | outcome [10] | outcome [11] | outcome [12] | outcome [13] | outcome [14] | outcome [15] | outcome [16] | Potency [17] | Potency [18]

COCCOC[C@H](CC1(C(=O)NC2CCC(C(=O)O)CC2)CCCC1)C(=O)Oc1ccc2c(c1)CCC2 (stereo not given in full)
inactive: Potency [1] | Potency [2] | Potency [3] | Potency [4] | outcome [5] | Potency [19] | outcome [7] | outcome [8] | outcome [9] | outcome [10] | outcome [11] | outcome [12] | outcome [13] | outcome [14] | outcome [15] | outcome [16] | Potency [17] | Potency [18]

Cc1cc(C)c(N=Nc2c(O)c(S(=O)(=O)O)cc3cc(S(=O)(=O)O)ccc23)cc1C
inactive: activation [1] -4.32% [at 8.3 µM] | activation [2] 1.99% [at 8.08 µM] | activity change, negative = cytotoxicity [3] 11.3% [at 8.08 µM] | activity, negative = cytotoxicity [4] -13.8% [at 8.08 µM] | activity change, negative = cytotoxicity [5] -3.07% [at 8.08 µM] | fluorescence, relative to Rose Bengal [6] 0.0524% [at 9.17 µM] | fluorescence, % of fluorescein control [7] -0.0414% [at 9.17 µM] | fluorescence, % of triamterene [8] -0.0938% [at 9.17 µM] | fluorescence, % of fluorescent control [9] -0.166% [at 9.17 µM] | fluorescence, % of fluorescein [10] -0.0092% [at 9.17 µM] | fluorescence, % of fluorescent control [11] -0.0769% [at 9.17 µM] | activity change [12] 0.0216% [at 9.17 µM] | fluorescence, % of fluorescent control [13] 0.0378% [at 9.17 µM] | fluorescence, % of Rose Bengal [14] 0.0175% [at 9.17 µM] | fluorescence, % of fluorescent control [15] -0.11% [at 9.17 µM] | fluorescence, % of fluorescein control [16] -0.0747% [at 9.17 µM] | fluorescence, % of fluorescent control [20] -0.0207% [at 9.17 µM] | activation [17] -1.47% [at 6.9 µM] | activity change, negative = inhibition [18] 0.597% [at 7.04 µM]

O=C1CCCCCCCCCCCCCCO1
inactive: Potency [1] | Potency [2] | Potency [3] | Potency [4] | outcome [5] | Potency [19] | outcome [7] | outcome [8] | outcome [9] | outcome [10] | outcome [11] | outcome [12] | outcome [13] | outcome [14] | outcome [15] | outcome [16] | outcome [20] | Potency [17] | Potency [18]

CC(=O)N[C@H]1[C@H]([C@H](O)[C@H](O)CO)OC(C(=O)O)=C[C@@H]1N=C(N)N
inactive: Potency [1] | Potency [2] | Potency [3] | Potency [4] | outcome [5] | outcome [6] | outcome [7] | outcome [8] | outcome [9] | outcome [10] | outcome [11] | outcome [12] | outcome [13] | outcome [14] | outcome [15] | outcome [16] | outcome [20] | Potency [17] | Potency [18]

c1coc(CNc2ncnc3nc[nH]c23)c1
inactive: Potency [1] | Potency [2] | Potency [3] | Potency [4] | outcome [5] | outcome [6] | outcome [7] | outcome [8] | outcome [9] | outcome [10] | outcome [11] | outcome [12] | outcome [13] | outcome [14] | outcome [15] | outcome [16] | outcome [20] | Potency [17]

c1ccc(CCc2ccccc2)cc1
inactive: Potency [1] | Potency [2] | Potency [3] | Potency [4] | outcome [5] | Potency [19] | outcome [7] | outcome [8] | outcome [9] | outcome [10] | outcome [11] | outcome [12] | outcome [13] | outcome [14] | outcome [15] | outcome [16]

Nc1ccncc1N
inactive: Potency [1] | Potency [2] | Potency [3] | Potency [4] | outcome [5] | Potency [19] | outcome [6] | outcome [9] | outcome [10] | outcome [11] | outcome [12] | outcome [13] | outcome [14] | outcome [15] | outcome [16] | outcome [20] | Potency [17] | Potency [18]

CC(=O)c1cnccn1
inactive: Potency [1] | Potency [2] | Potency [3] | Potency [4] | outcome [5] | Potency [19] | outcome [8] | outcome [9] | outcome [10] | outcome [11] | outcome [12] | outcome [13] | outcome [14] | outcome [15] | outcome [16] | outcome [20] | Potency [17] | Potency [18]

C[N+](C)(C)CCCCCCCCCC[N+](C)(C)C
inactive: Potency [1] | Potency [2] | Potency [3] | Potency [4] | outcome [5] | outcome [6] | outcome [7] | outcome [8] | outcome [9] | outcome [10] | outcome [11] | outcome [12] | outcome [13] | outcome [14] | outcome [15] | outcome [16] | outcome [20] | Potency [17]

Cc1cccc(C)c1NC(=O)CC12CCCN1CCC2
inactive: Potency [1] | Potency [2] | Potency [3] | Potency [4] | outcome [5] | Potency [19] | outcome [9] | outcome [10] | outcome [11] | outcome [12] | outcome [13] | outcome [14] | outcome [15] | outcome [16] | outcome [20] | Potency [17] | Potency [18]

CCCCCCC1CCC(=O)O1 (stereo not given)
inactive: Potency [1] | Potency [2] | Potency [3] | Potency [4] | outcome [5] | outcome [6] | outcome [7] | outcome [8] | outcome [9] | outcome [10] | outcome [11] | outcome [12] | outcome [13] | outcome [14] | outcome [15] | outcome [16] | outcome [20]

C=COC(=O)C(C)(CC)CCC(C)C (stereo not given)
inactive: Potency [1] | Potency [2] | Potency [3] | Potency [4] | outcome [5] | outcome [6] | outcome [7] | outcome [8] | outcome [9] | outcome [10] | outcome [11] | outcome [12] | outcome [13] | outcome [14] | outcome [15] | outcome [16] | outcome [20] | Potency [17]

CC(C)(C)OC(=O)c1cccc(N)c1
active: Potency [19] 35.3 µM
inactive: Potency [1] | Potency [2] | Potency [3] | Potency [4] | outcome [5] | outcome [7] | outcome [8] | outcome [10] | outcome [11] | outcome [12] | outcome [13] | outcome [14] | outcome [15] | outcome [16] | Potency [17] | Potency [18]
